Where “and” joins values, the source holds several entries; their conditions need not be identical. Equal values may be shown once. Records with an inconclusive call do not appear. A structure can be active in one record and inactive in another. Calls of active or inactive are those of the source. Unless noted, calls follow the shape of the dose curve; as a rule, active = well fitted curve in the direction sought with a large enough effect in the repeat runs; inconclusive = weak or mixed curves; inactive = no such curve, though single readings can be large; an effect the other way counts as inactive or inconclusive.
Tests used:
[1] = qHTS assay for small molecules that induce genotoxicity in human embryonic kidney cells expressing luciferase-tagged ATAD5 (AID 651632); also: % is scaled to controls: 0 for no effect and ±100 for the full control effect; nearly all actives have a fitted effect of over 15% in size
In short: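 Concentration-response screen for ATAD5 upregulation in HEK293T luciferase reporter cells; 16 hr treatment at 37C, then luminescence after 30 min with Amplite at room temperature.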

[2] = qHTS assay for small molecule agonists of the p53 signaling pathway - cell viability (AID 651633; calls by dose curve;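 also: p53RE-bla HCT reporter cells with a stable beta-lactamase p53 reporter; series mostly up to about 83 µM; % is scaled to controls: 0 for no effect and ±100 for the full control effect; nearly all actives have a fitted effect of over 30% in size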)
In short: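 Viability counter-read: CellTiter-Glo luminescence (30 min, room temperature) in the same p53RE-bla plates. These plates had been exposed to compounds for 16 h at 37 C.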

[3] = qHTS assay for small molecules that induce genotoxicity in human embryonic kidney cells expressing luciferase-tagged ATAD5 - cell viability (AID 651634; calls by dose curve; also: % is scaled to controls: 0 for no effect and ±100 for the full control effect; nearly all actives have a fitted effect of over 25% in size)
In short: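 15.5 hr compound or vehicle exposure of HEK293T cells expressing luciferase-tagged ATAD5 at 37C; live-cell protease activity is read by fluorescence after 30 min of CellTiter-Fluor.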

[4] = qHTS assay for small molecule disruptors of the mitochondrial membrane potential - cell viability (AID 720634; calls by dose curve; also: nearly all actives have a fitted effect of over 20% in size; also: potency is read from the fitted curve at half-maximal effect)
In short: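 In this qHTS format, HepG2 cells plated overnight were pinned with compound, incubated 1 hr, and assayed for ATP luminescence with CellTiter-Glo after m-MPI dye addition.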

[5] = qHTS assay for small molecule disruptors of the mitochondrial membrane potential (AID 720635); also: potency is read from the fitted curve at half-maximal effect
In short: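 Mitochondrial membrane potential tracked with Mito-MPS dye, red aggregates (ex 540/em 590 nm) against green monomers (ex 490/em 535 nm). Compound treatment 1 hr at 37C, dye 30 min in HepG2.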

[6] = qHTS assay to test for compound auto fluorescence at 590 nm (red) in HepG2 cells (AID 720674); also: % is scaled to controls: 0 for no effect and ±100 for the full control effect
In short: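 1 hr compound incubation on HepG2 cells, 37 C, 5% CO2; plate read ex 540 nm / em 590 nm; intensities reported as Rose Bengal sodium equivalents.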

[7] = qHTS assay to test for compound auto fluorescence at 535 nm (green) in HepG2 cells (AID 720675); also: % is scaled to controls: 0 for no effect and ±100 for the full control effect
[8] = qHTS assay to test for compound auto fluorescence at 460 nm (blue) in HEK293 cells (AID 720678); also: % is scaled to controls: 0 for no effect and ±100 for the full control effect
In short: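 HEK293 cells (2,000 per well, medium with 10% dialyzed FBS) attached for 4-5 hr at 37C, then received compound and stood overnight at 37C, 5% CO2. Blue fluorescence was read at Ex/Em 405/460 nm and expressed relative to triamterene.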

[9] = qHTS assay to test for compound auto fluorescence at 590 nm (red) in HEK293 cells (AID 720679); also: % is scaled to controls: 0 for no effect and ±100 for the full control effect
In short: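 HEK293 cells (2,000/well, medium with 10% dialyzed FBS) attached for 4-5 hr at 37C, received 23 nL compound and were incubated overnight at 37C, 5% CO2. Red fluorescence was then read at 540/590nm Ex/Em, referenced to Rose Bengal sodium.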

[10] = qHTS assay to test for compound auto fluorescence at 535 nm (green) in HEK293 cells (AID 720680); also: % is scaled to controls: 0 for no effect and ±100 for the full control effect
[11] = qHTS assay to test for compound auto fluorescence at 460 nm (blue) in HEK293 cell free culture (AID 720681); also: % is scaled to controls: 0 for no effect and ±100 for the full control effect
In short: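 Blue fluorescence (Ex 405/Em 460 nm, triamterene-equivalent) was read immediately after pin transfer of compound or DMSO into medium (DMEM, 10% FBS) without cells.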

[12] = qHTS assay to test for compound auto fluorescence at 535 nm (green) in HEK293 cell free culture (AID 720682); also: % is scaled to controls: 0 for no effect and ±100 for the full control effect
In short: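 No cells present: wells hold DMEM supplemented with 10% FBS, into which compound or vehicle is pinned. Green emission is then recorded (485 nm excitation, 535 nm emission) and scaled to fluorescein.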

[13] = qHTS assay to test for compound auto fluorescence at 590 nm (red) in HEK293 cell free culture (AID 720683); also: % is scaled to controls: 0 for no effect and ±100 for the full control effect
In short: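 Red-channel autofluorescence of compounds in culture medium (DMEM, 10% FBS), no cells, measured at 540/590 nm. Rose Bengal sodium is the reference fluorophore for equivalence.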

[14] = qHTS assay to test for compound auto fluorescence at 460 nm (blue) in HepG2 cell free culture (AID 720685); also: % is scaled to controls: 0 for no effect and ±100 for the full control effect
In short: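 Cell-free plates of MEM plus 10% FBS received 23 nL compound or DMSO vehicle; blue-channel (405/460 nm) intensity scored against triamterene as reference fluorophore.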

[15] = qHTS assay to test for compound auto fluorescence at 460 nm (blue) in HepG2 cells (AID 720687); also: % is scaled to controls: 0 for no effect and ±100 for the full control effect
In short: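 Blue-channel autofluorescence (Ex/Em 405/460 nm, triamterene-equivalent) was measured after 1 hr compound exposure at 37 C, 5% CO2. Cells were HepG2, plated overnight at 37 C in MEM plus 10% FBS.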

[16] = target: Glucocorticoid receptor (Homo sapiens) (UniProt P04150); test: qHTS assay to identify small molecule agonists of the glucocorticoid receptor (GR) signaling pathway (AID 720691; active = well fitted activation curve with a large enough effect in the signal ratio in the repeat runs, not every such curve was filed as active; the % refers to the signal ratio; also: % is scaled to controls: 0 for no effect and ±100 for the full control effect)
Sequence of Glucocorticoid receptor (Homo sapiens) (P04150 whole entry, looked up): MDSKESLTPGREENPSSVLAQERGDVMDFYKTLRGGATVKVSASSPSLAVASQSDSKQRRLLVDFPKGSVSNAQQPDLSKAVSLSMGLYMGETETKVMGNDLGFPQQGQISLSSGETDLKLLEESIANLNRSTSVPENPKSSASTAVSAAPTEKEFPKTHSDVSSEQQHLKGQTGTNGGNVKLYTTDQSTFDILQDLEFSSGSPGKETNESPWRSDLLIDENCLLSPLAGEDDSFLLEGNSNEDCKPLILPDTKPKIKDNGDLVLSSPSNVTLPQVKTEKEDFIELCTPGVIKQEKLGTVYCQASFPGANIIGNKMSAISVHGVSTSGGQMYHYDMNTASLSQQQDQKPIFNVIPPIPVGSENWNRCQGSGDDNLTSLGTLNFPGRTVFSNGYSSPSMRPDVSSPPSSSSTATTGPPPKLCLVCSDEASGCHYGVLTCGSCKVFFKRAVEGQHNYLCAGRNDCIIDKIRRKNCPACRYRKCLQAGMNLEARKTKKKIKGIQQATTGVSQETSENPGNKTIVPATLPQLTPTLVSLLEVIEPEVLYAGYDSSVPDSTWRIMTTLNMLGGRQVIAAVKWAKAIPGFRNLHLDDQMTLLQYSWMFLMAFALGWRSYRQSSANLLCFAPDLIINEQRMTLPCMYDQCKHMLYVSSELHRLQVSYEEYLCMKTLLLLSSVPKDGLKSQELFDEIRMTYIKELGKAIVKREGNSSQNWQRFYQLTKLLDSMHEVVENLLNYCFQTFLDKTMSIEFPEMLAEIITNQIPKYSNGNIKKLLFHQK
In short: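 Measures GR pathway activation through a GRE-beta-lactamase reporter stably integrated in HeLa cells, with 18 h compound treatment at 37 C and fluorescence detection using a FRET substrate.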

[17] = target: Glucocorticoid receptor (Homo sapiens) (UniProt P04150); test: qHTS assay to identify small molecule antagonists of the glucocorticoid receptor (GR) signaling pathway (AID 720692; active = well fitted inhibition curve with a large enough effect in the signal ratio in the repeat runs, not every such curve was filed as active; the % refers to the signal ratio; also: potency is read from the fitted curve at half-maximal effect)
In short: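 Tox21 10K library screened in concentration-response for blockade of dexamethasone (5 nM final)-induced GRE-bla reporter activity in HeLa cells; 18 h treatment, fluorescence read.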

[18] = qHTS assay for small molecule agonists of the p53 signaling pathway (AID 651631; calls by dose curve; also: potency is read from the fitted curve at half-maximal effect; nearly all actives have a fitted effect of over 15% in size)
In short: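 Agonist mode screen using a stably integrated beta-lactamase gene under p53 response elements in HCT-116 cells. Compound exposure lasts 16 h at 37 °C; fluorescence intensity is measured following 2 h FRET substrate loading.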

[19] = qHTS assay to test for compound auto fluorescence at 590 nm (red) in HepG2 cell free culture (AID 720684); also: % is scaled to controls: 0 for no effect and ±100 for the full control effect
In short: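 No cells present: MEM + 10% FBS only. Compound pinned in, red label read (540/590 nm). Activity = fluorescence equivalent to Rose Bengal sodium.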

[20] = qHTS assay to test for compound auto fluorescence at 535 nm (green) in HepG2 cell free culture (AID 720686); also: % is scaled to controls: 0 for no effect and ±100 for the full control effect

CN1C(C(=O)Nc2ccccn2)=C(O)c2sccc2S1(=O)=O
active: Potency [5] 7.17 µM
inactive: Potency [1] | Potency [2] | Potency [3] | Potency [4] | fluorescence, relative to Rose Bengal [6] -0.263% [at 18.6 µM] | fluorescence, % of fluorescein control [7] 0.0319% [at 18.6 µM] | fluorescence, % of triamterene [8] 0.367% [at 18.6 µM] | fluorescence, % of fluorescent control [9] 0.192% [at 18.6 µM] | fluorescence, % of fluorescein [10] -0.0339% [at 18.6 µM] | fluorescence, % of fluorescent control [11] 2.91% [at 18.6 µM] | activity change [12] -0.011% [at 18.6 µM] | fluorescence, % of fluorescent control [13] 0.306% [at 18.6 µM] | fluorescence, % of fluorescent control [14] 0.579% [at 18.6 µM] | fluorescence, % of fluorescent control [15] 0.333% [at 18.6 µM] | Potency [16] | Potency [17]

C=CC(=O)OCC1CC2CC1C1CCC(COC(=O)C=C)C21 (configuration not stated)
inactive: Potency [4] | outcome [6] | outcome [7] | Potency [8] | outcome [9] | outcome [10] | Potency [11] | outcome [12] | outcome [13] | outcome [19] | Potency [14] | outcome [20] | Potency [15]
active: Potency [18] 54.5 µM

OCCOCC#CCOCCO
inactive: Potency [1] | Potency [2] | Potency [3] | Potency [4] | outcome [6] | outcome [7] | Potency [8] | outcome [9] | outcome [10] | Potency [11] | outcome [12] | outcome [13] | outcome [19] | Potency [14] | outcome [20] | Potency [15]

Cc1ccccc1S
inactive: Potency [1] | Potency [2] | Potency [3] | Potency [4] | Potency [5] | outcome [6] | outcome [7] | outcome [9] | outcome [10] | Potency [11] | outcome [12] | outcome [13] | outcome [19] | Potency [14] | outcome [20] | Potency [15]

Cc1ccc(Cl)c(Nc2ccccc2C(=O)O)c1Cl
inactive: Potency [1] | Potency [2] | Potency [3] | Potency [4] | outcome [6] | outcome [7] | Potency [8] | outcome [9] | outcome [10] | Potency [11] | outcome [12] | outcome [13] | outcome [19] | Potency [14] | outcome [20] | Potency [15]

CC(CN(C)C)C(C)(O)Cc1ccc(Cl)cc1 (configuration not stated)
inactive: Potency [1] | Potency [2] | Potency [3] | Potency [4] | Potency [5] | outcome [6] | outcome [7] | Potency [8] | outcome [9] | outcome [10] | Potency [11] | outcome [12] | outcome [13] | outcome [19] | Potency [14] | outcome [20] | Potency [15] | Potency [17]

C[C@]12CC[C@@H]3c4ccc(O)cc4CC[C@H]3[C@@H]1CC[C@@H]2OC(=O)CCC1CCCC1
inactive and 61.1 µM (active): Potency [4]
inactive: Potency [1] | Potency [2] | Potency [3] | outcome [7] | Potency [8] | outcome [9] | outcome [12] | outcome [13] | outcome [19] | Potency [14] | outcome [20] | Potency [15]
active: Potency [5] 17.2 µM | Potency [17] 10.7 µM and 8.49 µM

— PubChem BioAssay (Tox21)
